Records with an inconclusive call do not appear. Calls of active or inactive are those of the source. Calls come from the whole dose curve; as a rule, active = well fitted curve in either direction with a large enough effect (not every such curve was filed as active); inconclusive = small, poorly fitted or top-dose-only effect, or another doubt; inactive = flat fitted curve, though single readings scatter.
Assay: AP1 Signaling Pathway (AID 357);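 note: ME-180 reporter cells stimulated with EGF at its EC50 level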
Conditions: ME-180 (cervical carcinoma) AP-1-bla reporter, EGF-induced, beta-lactamase ratio, 5 h; at 17.2 µM (top of the series) unless noted
How it was run: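 Cells are seeded overnight, exposed to compound titrations and an EC50 level of EGF for 5 hours at 37 °C, then loaded with CCF4 dye for 2.5 hours. Beta-lactamase activity under the AP-1 element is read as a blue/green ratio.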
% is set by controls: 0 for no effect and ±100 for the full control effect.

Activity change, negative = inhibition, inactive:
Cc1cc(OCC(=O)Nn2cnnc2)ccc1Br 11.6%, COc1ccc(NCc2cc3ccccc3[nH]c2=O)cc1 -1.34%, O=C(Nc1ccccn1)c1ccc(=O)[nH]n1 -7.67%, COn1c(=S)[nH]c2ccccc2c1=O 20.1%, Cc1c2c([n+]3n1CCC3)CC(C)(C)CC2=O 8.99%, CCOc1ccc(C2C(C(=O)c3ccc(C)o3)=C(O)C(=O)N2CCCN(CC)CC)cc1 (stereo not given) -5.84%, O/N=C(\c1ccc2c(c1)OCCO2)C1CCCCC1 -6.69%, CCOC(=O)c1[nH]c2ccc(Br)cc2c1NC(=O)CCN1CCN(C(=O)OCC)CC1 -25%, O=C1OC(Nc2ccc(Br)cn2)c2ccccc21 (stereo not given) 12.2%, CCOC(=O)C1(c2nc(N)cs2)COC(=O)C1 (stereo not given) 6.34%, Cc1cc2c(c(=O)o1)C(Cc1ccccc1)C(C#N)=C(N)O2 (stereo not given) 4.23%, O=C(c1ccccc1)c1cc(-c2ccccc2)on1 -5.5%, CCCSc1nc(C)c(CC(=O)OCC)c(=O)[nH]1 -4.57%, Nn1c(SCC(=O)Nc2ccc3c(c2)OCCO3)nnc1C(F)(F)F 3.25%, CCOC(=O)c1c(N)sc2c1CCC1C(=O)N(C3CCCCC3)C(=O)C21 (stereo not given) -12.9%, O=C(NCc1cccnc1)NC(C(F)(F)F)C(F)(F)F 12.5%, COC(=O)c1[nH]c(C)c(/C(O)=C2\C(=O)C(=O)N(CCN3CCOCC3)C2c2cccnc2)c1C (stereo not given) 0.561%, Cc1[nH]nc2c1C(CCc1ccccc1)C(C#N)=C(N)O2 (stereo not given) -6.35%, COc1ccc(-c2onc(C)c2-c2ccccc2)c(O)c1 -16.7%, CCOC(=O)C1=C(C(C)=O)C(c2cccnc2)C(C#N)=C(N)O1 (stereo not given) 29.3%, CCOC(=O)NC(O)C(=O)c1cccs1 (stereo not given) 11.6%, CCOc1nc(-c2ccncc2)nc2ccccc12 -12%, CCC(C)Nc1nc(OC)nc(N(C)C#N)n1 (stereo not given) 12.2%, CC(=O)Nc1ccc(NCC(O)COc2ccccc2)cc1 (stereo not given) -3%, COC(=O)CSc1nc(N)c2c3c(sc2n1)CCCC3 -0.00134%, COCCCn1c2nc3ccccc3nc2c2c(=O)n(CC3CCCO3)cnc21 (stereo not given) 0.107%, CN(C)CCNC(=O)C12CC3(C)CC(C)(CC(C)(C3)C1)C2 7.28%, COc1ccc(/C(O)=C2/C(=O)C(=O)N(CCN(C)C)C2c2ccccn2)cc1OC (stereo not given) 4.92%, C[n+]1cccc(CNC(=O)/C=N/O)c1 -0.78%, O=C(CN1C(=O)c2ccccc2C1=O)NCc1ccncc1 -3.15%, O=C1NC(c2cccs2)Nc2ccccc21 (stereo not given) -27%, O=S(=O)(O)c1nc2ccccc2n1Cc1ccc(Cl)cc1Cl 18.6%, COc1cccc(NC(=O)c2cc(C(=O)Nc3cccc(OC)c3)n(C)n2)c1 -12.7%, CCOC(=O)c1[nH]c2ccccc2c1NC(=O)CN(C)C 1.77%, Cc1nn(C)cc1CNC(=O)c1ccc(Br)o1 5.3%, CCOC(=O)c1c(C(C#N)C#N)cc(C)nc1C 9.21%, CC1(C)CC(=O)C2=C(C1)N(CC1CCCO1)C(=O)C2(O)C(F)(F)F (stereo not given) 4.53%, CCCCOc1ccc(C2CC(=O)N(C)C2=O)cc1 (stereo not given) -14.6%, Cc1ccc(S(=O)(=O)N(CC(O)CN2CCOCC2)c2cc(Cl)ccc2Cl)cc1 (stereo not given) 0.294%, c1ccc2c(c1)nc(CN1CCOCC1)n1c3ccccc3nc21 25.2%

Assay: NFAT Signaling Pathway (AID 444);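 note: carbachol stimulus at about its EC50 of 1 µM final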
Conditions: Jurkat NFAT-bla M1, carbachol, beta-lactamase ratio, 5 h; at 17.2 µM (top of the series) unless noted
How it was run: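 Read-out: CCF4 FRET ratio (460 nm/530 nm) after 1 h RT dye loading, used for %activity and AC50 from titration series. Cells: Jurkat NFAT-β-lactamase/M1 line, treated with compound plus 1 uM carbachol for 5 h, 37 °C.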

Activity change, negative = inhibition, inactive:
Cc1cc(OCC(=O)Nn2cnnc2)ccc1Br -7.1%, COc1ccc(NCc2cc3ccccc3[nH]c2=O)cc1 -19.9%, O=C(Nc1ccccn1)c1ccc(=O)[nH]n1 0.366%, COn1c(=S)[nH]c2ccccc2c1=O 11.2%, Cc1c2c([n+]3n1CCC3)CC(C)(C)CC2=O -9.27%, CCOc1ccc(C2C(C(=O)c3ccc(C)o3)=C(O)C(=O)N2CCCN(CC)CC)cc1 (stereo not given) 12.8%, O/N=C(\c1ccc2c(c1)OCCO2)C1CCCCC1 -7.17%, CCOC(=O)c1[nH]c2ccc(Br)cc2c1NC(=O)CCN1CCN(C(=O)OCC)CC1 -25.7%, O=C1OC(Nc2ccc(Br)cn2)c2ccccc21 (stereo not given) 16.3%, CCOC(=O)C1(c2nc(N)cs2)COC(=O)C1 (stereo not given) -1.85%, Cc1cc2c(c(=O)o1)C(Cc1ccccc1)C(C#N)=C(N)O2 (stereo not given) 9.9%, O=C(c1ccccc1)c1cc(-c2ccccc2)on1 -10%, CCCSc1nc(C)c(CC(=O)OCC)c(=O)[nH]1 -4.22%, Nn1c(SCC(=O)Nc2ccc3c(c2)OCCO3)nnc1C(F)(F)F -1.93%, CCOC(=O)c1c(N)sc2c1CCC1C(=O)N(C3CCCCC3)C(=O)C21 (stereo not given) -2.94%, O=C(NCc1cccnc1)NC(C(F)(F)F)C(F)(F)F 2.52%, COC(=O)c1[nH]c(C)c(/C(O)=C2\C(=O)C(=O)N(CCN3CCOCC3)C2c2cccnc2)c1C (stereo not given) -7.81%, Cc1[nH]nc2c1C(CCc1ccccc1)C(C#N)=C(N)O2 (stereo not given) 10.3%, COc1ccc(-c2onc(C)c2-c2ccccc2)c(O)c1 9.81%, CCOC(=O)C1=C(C(C)=O)C(c2cccnc2)C(C#N)=C(N)O1 (stereo not given) -19%, CCOC(=O)NC(O)C(=O)c1cccs1 (stereo not given) -1.46%, CCOc1nc(-c2ccncc2)nc2ccccc12 2.73%, CCC(C)Nc1nc(OC)nc(N(C)C#N)n1 (stereo not given) 12.5%, CC(=O)Nc1ccc(NCC(O)COc2ccccc2)cc1 (stereo not given) -5.41%, COC(=O)CSc1nc(N)c2c3c(sc2n1)CCCC3 -7.55%, COCCCn1c2nc3ccccc3nc2c2c(=O)n(CC3CCCO3)cnc21 (stereo not given) -12.4%, CN(C)CCNC(=O)C12CC3(C)CC(C)(CC(C)(C3)C1)C2 -25.2%, COc1ccc(/C(O)=C2/C(=O)C(=O)N(CCN(C)C)C2c2ccccn2)cc1OC (stereo not given) -3.03%, C[n+]1cccc(CNC(=O)/C=N/O)c1 2.4%, O=C(CN1C(=O)c2ccccc2C1=O)NCc1ccncc1 -0.713%, O=C1NC(c2cccs2)Nc2ccccc21 (stereo not given) -4.93%, O=S(=O)(O)c1nc2ccccc2n1Cc1ccc(Cl)cc1Cl 7.47%, COc1cccc(NC(=O)c2cc(C(=O)Nc3cccc(OC)c3)n(C)n2)c1 -14.3%, CCOC(=O)c1[nH]c2ccccc2c1NC(=O)CN(C)C -6.47%, Cc1nn(C)cc1CNC(=O)c1ccc(Br)o1 -0.512%, CCOC(=O)c1c(C(C#N)C#N)cc(C)nc1C -6.15%, CC1(C)CC(=O)C2=C(C1)N(CC1CCCO1)C(=O)C2(O)C(F)(F)F (stereo not given) 0.206%, CCCCOc1ccc(C2CC(=O)N(C)C2=O)cc1 (stereo not given) -3.42%, Cc1ccc(S(=O)(=O)N(CC(O)CN2CCOCC2)c2cc(Cl)ccc2Cl)cc1 (stereo not given) -11%, c1ccc2c(c1)nc(CN1CCOCC1)n1c3ccccc3nc21 25.2%
